46 molecules from PubChem BioAssay AID1706 (The Scripps Research Institute Molecular Screening Center, 2009) can be followed below.

By inhibition is commonly meant the relative decrease from the control value, in per cent.

Screen size: about 290,000 compounds; about 400 (0.14%) were called active. Only a selection was taken, and actives are over-represented in it overall. Unmarked numbers belong to inactive results. Rule as the data show it: active = inhibition above about 12%; inactive = the rest.

The assay addresses Replicase polyprotein 1ab (Severe acute respiratory syndrome coronavirus) (UniProt P0C6X7). Nature of the assay: SARS-CoV 3CLpro protease inhibitors, primary screen, biochemical, quenched FRET (AID 1706). As to conditions: recombinant SARS-CoV 3CLpro, quenched FRET peptide cleavage; at 6 µM; hits give high values.
On to `Cc1cccc(-c2noc(CCC(=O)NC3CCCC3)n2)c1`, for which the inhibition is -2.1%.
For `O=C(CN1CCC(NC(=O)Nc2ccccc2)CC1)Nc1cccc([N+](=O)[O-])c1` the value was -2.45%; for `CC(c1cccnc1)N(CCN(C)C)C(=O)Nc1ccc(Cl)c(Cl)c1` (stereo unspecified), 2.29%; for `COc1ccc(C(=O)NC(=S)N2CCNC(=O)C2CC(=O)OC(C)C)cc1` (stereo unspecified), 0.58%.
For `COc1ccccc1N1CCN(C(=O)c2cc(=O)c3cc(C)ccc3o2)CC1` the value was -1.99%.
For `COc1ccc(Cl)cc1NS(=O)(=O)c1cccc(C(=O)NCC2CCCO2)c1` (stereo unspecified) the value was -1.42%.
As for `CCN1CCN(C(=O)C2CCCN(S(=O)(=O)c3ccc(OC)c(OC)c3)C2)CC1` (stereo unspecified), the inhibition was -7.47%.
`O=C(Cc1ccccc1F)NC1CCSc2ccccc21` (stereo unspecified): the inhibition is -4.7%.
Take `CC(=O)c1c(C)n(C(C)C)c2ccc(O)cc12`: the inhibition was -1.9%.
In the case of `Cc1ccccc1-c1nc(CS(=O)(=O)CC(=O)NC(C)c2ccccc2)c(C)o1` (stereo unspecified) it was -0.9%.
In the case of `Cc1ccc(CNC(=O)CCNC(=O)Cn2ccc3ccccc3c2=O)cc1` it was 3.36%; in that of `COC(=O)COc1cccc2c(=O)n(CC(=O)NCc3ccccc3)ccc12`, 12.8% (active); in that of `COc1ccc2[nH]cc(/C=C(/C#N)S(=O)(=O)c3ccccc3)c2c1`, 4.75%.
As to `Cc1cccc(N2C(=O)N3[C@H](c4ccc(F)cc4)[C@@H]4C(=O)N(C5CCCCC5)C(=O)[C@@H]4[C@]3(Cc3ccccc3)C2=O)c1`, the inhibition was 9.1%.
Consider `COc1ccc(C(C(=O)NC(C)(C)C)N(C(=O)Cn2nnc3ccccc32)c2ccc(C(C)=O)cc2)cc1O` (stereo unspecified), for which the inhibition was 3.87%.
For `Cc1cc(C(=O)CCl)c(C)n1CC1COc2ccccc2O1` (stereo unspecified) the value was 6.71%.
`O=C(COc1ccc(S(=O)(=O)Nc2cccc(C(F)(F)F)c2)cc1)N1CCOCC1`: the inhibition is -1.24%.
As to `COc1ccc(N2CCN(C(=O)CNC(=O)c3ccc(Br)o3)CC2)cc1`, the inhibition is -5.34%.
`CCN(CC(=O)NCC(=O)Nc1cccc(C)c1C)Cc1ccccc1`: the inhibition was -2.94%.
Regarding `COc1ccc(-c2nn(-c3ccccc3)cc2/C=C\C(=O)Nc2ccc(C(=O)O)cc2)cc1`, the inhibition was 7.15%.
In the case of `Cc1ccc(-c2nn(-c3ccccc3)cc2C(=O)Nc2cccc(S(=O)(=O)N3CCOCC3)c2)cc1` it was 1.75%.
In the case of `COc1cccc(CC2(CO)CCCN(Cc3ccc(OC(F)F)cc3)C2)c1` (stereo unspecified) it was -5.59%; in that of `Cc1cccc2c1N(CCOc1ccccc1)C(=O)C2=O`, 17.8% (active).
On to `CC(C)CCn1cnc2c1c(=O)n(CC(=O)NC(N)=O)c(=O)n2Cc1ccccc1`, for which the inhibition is 2.02%.
In the case of `Cc1ccc(OCC(=O)Nc2cccc3c2CCCC3)cc1C` it was -0.37%; in that of `Cc1cc(C)cc(NS(=O)(=O)Cc2ccccc2)c1`, -7.45%.
For `O=c1[nH]c(/C=C\c2cccc(C(F)(F)F)c2)nc(O)c1[N+](=O)[O-]` the value was -0.63%; for `CCC(C)N1C(=S)SC(C)(C)C1N(O)C(=O)NC1CCCCC1` (stereo unspecified), -0.75%; for `Cc1nn(C)c(C)c1C(C)NC(=O)c1ccc(OC2CCN(Cc3ccccn3)CC2)cc1` (stereo unspecified), 3.56%.
Take `CC(=O)c1cc(-c2ccccc2)[nH]c1N1CCCC1`: the inhibition was 57.1% (active).
In the case of `O=C(NCCCN1CCCCC1)C1CC(=O)N(CCc2ccccc2)C1` (stereo unspecified) it was -1.63%; in that of `CCSCc1nc(N)nc(NCCc2ccccc2)n1`, 1.32%.
Take `COc1cc2c(cc1OC)CN(C(=O)c1cc(=O)c3ccccc3o1)CC2`: the inhibition is -3.13%.
With `Cc1cccc(NS(=O)(=O)c2ccc(-c3cnc(C4CC4)o3)cc2)c1`, the inhibition is 11.2%.
Consider `CCn1c(/C=C/Nc2ccccc2)[n+](CC)c2ccc(C(=O)OCC(F)(F)F)cc21`, for which the inhibition was -5.62%.
For `O=C(Nc1cccc(NC(=O)c2ccccc2[N+](=O)[O-])c1)c1ccccc1Cl`, the inhibition was 0.79%.
On to `CCc1ccc(N(C(=O)c2csnn2)C(C(=O)NC2CCCCC2)c2ccncc2)cc1` (stereo unspecified), for which the inhibition was 0.17%.
For `O=C(NCc1ccccc1)c1ccc(S(=O)(=O)Nc2cccc(C(F)(F)F)c2)cc1` the value was 17.3% (active).
Turning to `CC(C)c1c(C(=O)N/N=C/c2ccc(-c3ccccc3)cc2)nnn1-c1nonc1N`, the inhibition is 1.56%.
In the case of `COc1cccc(N(C(=O)CNC(=O)c2ccco2)C(C(=O)NC2CCCCC2)c2cccnc2)c1` (stereo unspecified) it was 0.2%; in that of `CN1C(CC(=O)Nc2ccc(Br)cc2)c2ccccc2CC1(C)C` (stereo unspecified), 0.03%.
Take `O=C(COC(=O)c1cc(=O)[nH]c2ccccc12)Nc1nc(-c2cccc(Br)c2)cs1`: the inhibition is 2.23%.
With `CCC(C)(C)NC(=O)CN(C(=O)CCC(=O)Nc1nccs1)c1ccc2c(c1)OCO2`, the inhibition is -3.34%.
In the case of `CN(C(=O)CCNC(=O)Cn1ccc2ccccc2c1=O)c1ccc(Br)cc1` it was 1.62%; in that of `O=C(Nc1ccc(S(=O)(=O)NCC2CCCO2)cc1)c1ccc(F)cc1` (stereo unspecified), -0.56%.
Regarding `COc1ccc(CN(C)C(=O)CC(c2ccccc2)c2ccccc2)cc1`, the inhibition is 4.64%.
